The text below walks through data of publication PMC7819943, “Rice protein-binding microarrays: a tool to detect cis-acting elements near promoter regions in rice”.

Whole data set: some 68,000 sequences, median “fluorescence intensity (a.u.)” near 9,100, cut for the highest 2% near 16,000. Only a selection was taken, and the highest values are over-represented in it overall.

Chain of OsWRKY34 (Q0JBA9 entry or part of it): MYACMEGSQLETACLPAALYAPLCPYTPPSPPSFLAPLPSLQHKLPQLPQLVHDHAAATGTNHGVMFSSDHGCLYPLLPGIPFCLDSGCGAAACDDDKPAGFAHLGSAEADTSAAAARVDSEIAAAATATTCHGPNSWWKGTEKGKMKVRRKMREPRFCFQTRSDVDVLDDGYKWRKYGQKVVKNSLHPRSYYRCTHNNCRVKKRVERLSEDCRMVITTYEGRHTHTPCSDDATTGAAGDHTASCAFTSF

For this assay, the target named is OsWRKY34 (Oryza sativa, UniProt Q0JBA9 1-250). In words: protein-binding microarray (RPBM); PBS, 2% BSA, 51.3 ng/ul salmon testes DNA, 50 uM zinc acetate, 200 nM TF, 25 C, 1 h; high values mean tight binding. The settings on record: protein: recombinant; tags: N-terminal polyhistidine and DsRed monomer fusion (pET32a); label: CyDye5-dUTP incorporated in the synthesized complementary strand; 3' TTTTT single-stranded linker to array surface; dsDNA, one strand shown. Put shortly:
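Polyhistidine-tagged DsRed fusions of transcription factors, joined at the N-terminus, were expressed in E. coli BL21-CodonPlus and isolated on Ni–NTA. They were incubated at 200 nM for 1 h at 25 °C on a custom Agilent array, double-stranded and BSA-blocked, in PBS with 2% BSA, salmon testes DNA and 50 µM zinc acetate. The binding signal is per-feature fluorescence intensity (arbitrary units) read on an Axon 4000B scanner after washing.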
Regarding “GTTTTTTAATAGATAACGCCGTTGACTTTTTTTCACATGTCGGAGTCACCTAGTGCAG”, the binding signal is 21500 fluorescence intensity (a.u.).
The value for “AGATCAGGTTTTCTCTTTGGTTGATTGTGTGTGGAAGATCCGGAGTCACCTAGTGCAG” was 10100 fluorescence intensity (a.u.); that for “CTGAAAATTTTGTGCGCTCACACCATGTGCTACATTTGTCCGGAGTCACCTAGTGCAG” was 10700 fluorescence intensity (a.u.).
Then “TGGTACTGCGTGCGGTGGGGTAGGAGTAGGAGGTTTCTTTCGGAGTCACCTAGTGCAG”, with 16600 fluorescence intensity (a.u.); and “GGTGGTCTTCTTTTTTTGCGGTGGAGTTGGATTTGGGTTGCGGAGTCACCTAGTGCAG”, with 13000 fluorescence intensity (a.u.); and “TATATCATATGCGGGCGTGATCTATTGGGGCGGGGTGTGGCGGAGTCACCTAGTGCAG”, with 20000 fluorescence intensity (a.u.).
The value for “CTTCTTCTTCTTCTTCTTCTTGGTCCGGAGAGAGTAGAGACGGAGTCACCTAGTGCAG” was 8090 fluorescence intensity (a.u.).
Turning to “ATGCATTTCTTTTAGGATTTGTGATGTATTTTTCGTTTGACGGAGTCACCTAGTGCAG”, the binding signal was 9640 fluorescence intensity (a.u.).
On to “TAGATCTCTTGCTTTGGGTGTTGTTTGCTCTAGGTGTTCTCGGAGTCACCTAGTGCAG”, for which the binding signal is 8250 fluorescence intensity (a.u.).
Consider “CTTTCCTTGCGCTGTTCTTCGCTTCATCCATCCATCAGCTCGGAGTCACCTAGTGCAG”, for which the binding signal was 10800 fluorescence intensity (a.u.).
As to “GAGCCCGTACTCATTTCTCGCCAAGTGCACCACTTCACTCCGGAGTCACCTAGTGCAG”, the binding signal is 10700 fluorescence intensity (a.u.).
As to “CGCGCGGTCGAGGAGGGTGGGGCCGCCGCGCTCACCTCCGCGGAGTCACCTAGTGCAG”, the binding signal was 8480 fluorescence intensity (a.u.).
On to “CGCTCATCTATTTCTTTGTAGTACAACGCAGGCGCTCACACGGAGTCACCTAGTGCAG”, for which the binding signal was 8090 fluorescence intensity (a.u.).
With “TCATTTTGTATTTTGTTGTCTCTGTCTTGCTGTTCCCTCGCGGAGTCACCTAGTGCAG”, the binding signal was 8810 fluorescence intensity (a.u.).
For the sequence “ACCTTGGACAACTGACTTCTCTACAGACATTAACCTTTTTCGGAGTCACCTAGTGCAG”, the binding signal was 8730 fluorescence intensity (a.u.).
Then “GACATTACGGGCCCACAAGTACGCGTCCCCACCAGCCATACGGAGTCACCTAGTGCAG”, with 8490 fluorescence intensity (a.u.).
As for “GACGAATGGTCAAACACGTACTAAAAAGTCAACGGTGTCACGGAGTCACCTAGTGCAG”, the binding signal is 12200 fluorescence intensity (a.u.).
Then “ATTTTTATAGTATTACATCTACGTGTAAAGTTTCATCTTTCGGAGTCACCTAGTGCAG”, with 8260 fluorescence intensity (a.u.); and “CTCCTCATCCTCATCGTCGCCGCCGCCCACGTCGTCTCGCCGGAGTCACCTAGTGCAG”, with 9110 fluorescence intensity (a.u.).
As to “GGTTTGTTTGTCAACCTCGGGGTGGTTGGGTACTTGGGTTCGGAGTCACCTAGTGCAG”, the binding signal is 11000 fluorescence intensity (a.u.).
On to “TTGTTCTTTTTGGTCTGGTTTTTTTGTGGTTTCTTGATTGCGGAGTCACCTAGTGCAG”, for which the binding signal was 9010 fluorescence intensity (a.u.).
As to “GGCGTTATATCTGGTTTTGTGGCTGAGGGAGGTAATTTAGCGGAGTCACCTAGTGCAG”, the binding signal was 11700 fluorescence intensity (a.u.).
As to “GTGCGACGGCGGCGGCGAAGTCAGTCCCCTCCTCGAGGGGCGGAGTCACCTAGTGCAG”, the binding signal was 27700 fluorescence intensity (a.u.).
For the sequence “TTCCCCACCACCACCAACCCAGACCGGCCGCGGCCTATATCGGAGTCACCTAGTGCAG”, the binding signal was 8270 fluorescence intensity (a.u.).
For “CTCTCGTTGTTTTTGCTCTTTTGGGTTCGCTCGGAAGATGCGGAGTCACCTAGTGCAG”, the binding signal was 8490 fluorescence intensity (a.u.).
“GAAGCCCACCCAATTCGATTTTTTGGGCCGCCCCACCTTTCGGAGTCACCTAGTGCAG”: the binding signal was 8790 fluorescence intensity (a.u.).
Then “TGACAATGGTGTTGCATCTCCAAAGCTGCAGAAACAAACACGGAGTCACCTAGTGCAG”, with 48300 fluorescence intensity (a.u.); and “ATTTGTATTTGTTTTTTGTTTGTTAGTATTAGGGTGCTTTCGGAGTCACCTAGTGCAG”, with 9720 fluorescence intensity (a.u.); and “TGACAGCGGTAGATGTGGGTGGTGGTGGGAGGGGAGGATGCGGAGTCACCTAGTGCAG”, with 16200 fluorescence intensity (a.u.).
In the case of “GTCCCATCACCTTATTTCTCATTTTGATTTACTTTTATCTCGGAGTCACCTAGTGCAG”, the binding signal was 9330 fluorescence intensity (a.u.).
The value for “CGTTGGGAGTTGGGAGGGATGGGTGGTGCATCAAGATTGACGGAGTCACCTAGTGCAG” was 23500 fluorescence intensity (a.u.); that for “CCGCTGCTGTTTTCTTTTCTTTTGTAAGTGTGTAACGTTACGGAGTCACCTAGTGCAG” was 9400 fluorescence intensity (a.u.).
“CGATCGGGCCGCGGCGCGAGGGAGGGGATCGGTGCGCGCGCGGAGTCACCTAGTGCAG”: the binding signal was 8060 fluorescence intensity (a.u.).
Then “TTGTTACTACATTTCCTGTACTATTTTACTGTCTGATTTACGGAGTCACCTAGTGCAG”, with 8460 fluorescence intensity (a.u.); and “ATTTCTCTTGCCTATGTTTTCATTTTGCAATTATTTTTGTCGGAGTCACCTAGTGCAG”, with 10500 fluorescence intensity (a.u.).
Consider “TCGGTCGGGTCGGGTCGGGTCGCGTCGCGTGGGCTGCATGCGGAGTCACCTAGTGCAG”, for which the binding signal was 12200 fluorescence intensity (a.u.).
“TGAGGTGAGGGCAGGGGCAGGGGCAGGGCGGACTGGCCAACGGAGTCACCTAGTGCAG”: the binding signal was 8680 fluorescence intensity (a.u.).
For the sequence “CTTTTTTCTCTGCGGGTTCTTCAATTATTCAGGGTTTCTTCGGAGTCACCTAGTGCAG”, the binding signal was 16800 fluorescence intensity (a.u.).
The value for “CGCCGCCACCGCGACTCCTCGCATTCGTCCCCACCACATCCGGAGTCACCTAGTGCAG” was 9990 fluorescence intensity (a.u.); that for “ACTCCCTCCTTCCCTAAATGTTTGACACCGTTGACTTTTTCGGAGTCACCTAGTGCAG” was 19600 fluorescence intensity (a.u.); that for “GTTGCTTACTACCTGGTATTAGTCATTGTGGGAGTAGTTCCGGAGTCACCTAGTGCAG” was 8160 fluorescence intensity (a.u.).
For the sequence “CCTTCGCTCGCCACGTGGCAGCCGCTAGTCCTTATCGCCGCGGAGTCACCTAGTGCAG”, the binding signal was 10300 fluorescence intensity (a.u.).
The value for “GGTTGGGTGGAGGGTATTACAGTCTTTTTGCTTTTGTATTCGGAGTCACCTAGTGCAG” was 36600 fluorescence intensity (a.u.); that for “CGTTGACTTTTTTAAATATATAATTATTAATTTTTTTTCTCGGAGTCACCTAGTGCAG” was 23900 fluorescence intensity (a.u.).
Then “AAGAGTACGGGTGGGGATGCTTTGGAGTTCACTCCAACTCCGGAGTCACCTAGTGCAG”, with 10300 fluorescence intensity (a.u.).
